Assay results as given in PubChem BioAssay (NCATS).
Records with an inconclusive call do not appear. Where a call stands in place of a potency, no number is given. Unmarked numbers belong to inactive results. The source made the active and inactive calls. Calls come from the whole dose curve; as a rule, active = well fitted curve in the direction sought with a large enough effect; inconclusive = small, poorly fitted or top-dose-only effect, or another doubt; inactive = no such curve, though single readings can be large; an effect the other way counts as inactive or inconclusive.

Columns and labels:
[1] = biological target: Rap guanine nucleotide exchange factor 3 (Homo sapiens) (UniProt O95398); experiment: Confirmatory qHTS for antagonist of cAMP-regulated guanine nucleotide exchange factor 3 (EPAC1) (AID 1645880); settings: EPAC1 Rap1B-BODIPY-GDP exchange, fluorescence; activity, negative = inhibition: at 115 µM (top of the series); note: nearly all actives have a fitted effect of over 55% in size; note: potency is the fitted concentration of half-maximal effect
How it was run: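 Released BODIPY-GDP fluoresces less than Rap1-bound BODIPY-GDP; the signal is followed at 480/540 nm at 5-min intervals over 30 min, after 5 min at room temperature. Reactions contain 100 nM EPAC1, 250 nM RAP1B-BODIPY-GDP and 50 uM GDP; results are normalized to ATA and DMSO.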

[2] = biological target: Rap guanine nucleotide exchange factor 3 (Homo sapiens) (UniProt O95398); experiment: Confirmatory qHTS for agonist of cAMP-regulated guanine nucleotide exchange factor 3 (EPAC1) (AID 1645881); note: nearly all actives have a fitted effect of over 75% in size; note: potency is the fitted concentration of half-maximal effect;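 for activation: EPAC1 catalysed release of BODIPY-GDP from Rap1B seen as fluorescence loss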
[3] = biological target: Rap guanine nucleotide exchange factor 4 (Homo sapiens) (UniProt Q8WZA2); experiment: Confirmatory qHTS for agonist of cAMP-regulated guanine nucleotide exchange factor 4 (EPAC2) (AID 1645884);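 note: nucleotide exchange releases bodipy-GDP from Rap1 and this lowers its fluorescence; nearly all actives have a fitted effect of over 65% in size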; note: potency is the fitted concentration of half-maximal effect
[4] = biological target: Rap guanine nucleotide exchange factor 4 (Homo sapiens) (UniProt Q8WZA2); experiment: Confirmatory qHTS for antagonist of cAMP-regulated guanine nucleotide exchange factor 4 (EPAC2) (AID 1645885); note: nearly all actives have a fitted effect of over 25% in size; note: potency is the fitted concentration of half-maximal effect
[5] = biological target: Rap guanine nucleotide exchange factor 3 (Homo sapiens) (UniProt O95398); experiment: Counterscreen qHTS for antagonist of cAMP-regulated guanine nucleotide exchange factor 3 (EPAC1) (AID 1645888)
How it was run: (§1)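 Rap1B–BODIPY-GDP (250 nM) with 50 uM GDP; compounds pin-transferred to 9.74 nM–152 uM final (activator) or from 7.32 nM upwards (inhibitor). Fluorescence Ex/Em 480/540 nm read at 5 and 30 min, then after adding cAMP or buffer, at room temperature.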

[6] = biological target: Rap guanine nucleotide exchange factor 3 (Homo sapiens) (UniProt O95398); experiment: Counterscreen qHTS for agonist of cAMP-regulated guanine nucleotide exchange factor 3 (EPAC1) (AID 1645889); note: nearly all actives have a fitted effect of over 40% in size; note: potency is the fitted concentration of half-maximal effect
How it was run: as §1

Sequence of Rap guanine nucleotide exchange factor 3 (Homo sapiens) (O95398 whole entry, looked up): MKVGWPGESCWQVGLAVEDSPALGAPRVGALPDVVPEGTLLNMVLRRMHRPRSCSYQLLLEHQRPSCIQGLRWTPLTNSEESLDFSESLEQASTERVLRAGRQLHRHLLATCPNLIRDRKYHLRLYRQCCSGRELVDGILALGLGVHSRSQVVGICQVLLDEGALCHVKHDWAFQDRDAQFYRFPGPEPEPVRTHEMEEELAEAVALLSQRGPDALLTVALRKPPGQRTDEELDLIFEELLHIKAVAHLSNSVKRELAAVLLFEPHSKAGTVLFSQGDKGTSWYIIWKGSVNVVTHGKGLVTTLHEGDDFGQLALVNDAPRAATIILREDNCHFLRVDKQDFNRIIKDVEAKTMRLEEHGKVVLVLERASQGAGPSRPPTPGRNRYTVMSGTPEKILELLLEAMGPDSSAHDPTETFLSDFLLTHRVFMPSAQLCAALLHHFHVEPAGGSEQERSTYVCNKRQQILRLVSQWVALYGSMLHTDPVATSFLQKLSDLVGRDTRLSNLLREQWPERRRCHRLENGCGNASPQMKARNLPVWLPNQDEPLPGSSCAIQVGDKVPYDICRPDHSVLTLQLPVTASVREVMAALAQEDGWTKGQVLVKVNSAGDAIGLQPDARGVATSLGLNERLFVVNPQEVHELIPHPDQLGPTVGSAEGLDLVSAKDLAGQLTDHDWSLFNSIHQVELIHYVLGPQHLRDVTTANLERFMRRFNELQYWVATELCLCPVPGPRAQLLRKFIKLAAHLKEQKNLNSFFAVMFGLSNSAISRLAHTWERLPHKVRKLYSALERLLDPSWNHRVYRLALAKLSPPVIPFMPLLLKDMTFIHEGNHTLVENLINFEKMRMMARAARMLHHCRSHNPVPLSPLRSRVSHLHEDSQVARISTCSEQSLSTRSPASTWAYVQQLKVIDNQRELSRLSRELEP
Sequence of Rap guanine nucleotide exchange factor 4 (Homo sapiens) (Q8WZA2 whole entry, looked up): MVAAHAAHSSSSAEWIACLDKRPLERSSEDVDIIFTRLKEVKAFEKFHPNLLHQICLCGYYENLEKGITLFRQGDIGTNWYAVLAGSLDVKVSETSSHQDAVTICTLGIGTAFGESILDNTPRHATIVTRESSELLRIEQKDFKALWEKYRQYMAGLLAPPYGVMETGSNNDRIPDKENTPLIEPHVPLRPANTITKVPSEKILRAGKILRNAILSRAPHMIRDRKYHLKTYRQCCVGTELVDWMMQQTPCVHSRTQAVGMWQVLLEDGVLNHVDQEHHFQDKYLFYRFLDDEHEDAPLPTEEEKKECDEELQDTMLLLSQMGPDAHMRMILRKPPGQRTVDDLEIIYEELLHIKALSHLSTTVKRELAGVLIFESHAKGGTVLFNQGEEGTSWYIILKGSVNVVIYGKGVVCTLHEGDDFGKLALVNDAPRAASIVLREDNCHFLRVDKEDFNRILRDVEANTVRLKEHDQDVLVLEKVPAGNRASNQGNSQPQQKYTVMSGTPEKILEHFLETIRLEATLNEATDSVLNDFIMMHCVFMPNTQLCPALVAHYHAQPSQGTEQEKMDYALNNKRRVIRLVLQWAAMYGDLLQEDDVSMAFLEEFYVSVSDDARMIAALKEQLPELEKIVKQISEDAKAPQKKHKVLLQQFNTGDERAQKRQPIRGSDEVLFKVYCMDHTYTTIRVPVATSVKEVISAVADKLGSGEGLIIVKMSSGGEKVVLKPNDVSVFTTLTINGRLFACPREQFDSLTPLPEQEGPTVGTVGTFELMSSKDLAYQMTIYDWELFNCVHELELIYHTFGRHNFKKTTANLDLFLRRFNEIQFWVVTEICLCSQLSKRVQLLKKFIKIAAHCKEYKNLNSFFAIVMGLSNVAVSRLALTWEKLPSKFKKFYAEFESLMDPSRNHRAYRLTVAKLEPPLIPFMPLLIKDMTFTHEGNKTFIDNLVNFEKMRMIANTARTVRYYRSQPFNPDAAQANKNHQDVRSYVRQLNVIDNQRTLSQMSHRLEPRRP

Structure (SMILES)	Potency [1]	Potency [2]	Potency [3]	Potency [4]	Potency [5]	Potency [6]	activation [3]	activity change, negative = inhibition [5]	activation [6]	outcome [4]
CSc1ccc(/C=N/NC(=O)CN2CCN(Cc3ccc(Cl)cc3)CC2)cc1	inactive	inactive	inactive	inactive	inactive	inactive				
Cc1cc2oc(=O)cc(CN3CCCC3)c2cc1Cl	inactive	inactive		inactive			-3.71% [at 17.1 µM, percent relative to cAMP agonist control]	3.14% [at 30.8 µM]	28.8% [at 30.8 µM]	
O=C(O)C1CC(=O)N(c2ccc(OCc3c(F)cccc3Cl)cc2)C1 (stereo unspecified)	inactive	inactive	inactive	inactive	inactive	inactive				
O=C1CCC/C(=N/NC(=O)c2sc3ccccc3c2Cl)C1	inactive	inactive	inactive	16.9 µM (active)	inactive	22.4 µM (active)				
C/C(CC(=O)Nc1ccc(Cl)c(C(F)(F)F)c1)=N\NC(=O)c1cnccn1	inactive	inactive	inactive	inactive	inactive	inactive				
COc1ccc(NC(=O)N2CCN3CCCCC3C2)cc1OC (stereo unspecified)	inactive	inactive	inactive	inactive	inactive	inactive				
CCN(CC(=O)Nc1ccc(OC)cc1)C(=O)Cc1cccs1	67.5 µM (active)	inactive	inactive	inactive	inactive	inactive				
O=C(COc1ccccc1/C=C\c1[nH]c(=O)[nH]c(=O)c1[N+](=O)[O-])Nc1ccccc1	10 µM (active)	inactive		inactive			2.16% [at 17.1 µM, percent relative to cAMP agonist control]	2.03% [at 30.8 µM]	7.06% [at 30.8 µM]	
CCN1C(=O)/C(=C/c2ccc(OCc3ccc(C(=O)O)cc3)c(Cl)c2)NC1=S	42.6 µM (active)	inactive	inactive	inactive	inactive	inactive				
Cc1cc(Br)ccc1-n1[nH]c(C)c(C=Nc2cccc3nsnc23)c1=O	inactive	inactive	inactive	inactive	inactive	inactive				
O=C(c1ccco1)N(Cc1cccs1)c1ccc(F)cc1	inactive	inactive	inactive	inactive	inactive	inactive				
CC1Cc2nc(SCC(=O)N3CCCc4ccccc43)n(C)c(=O)c2S1 (stereo unspecified)	inactive	inactive		inactive			-4.86% [at 17.1 µM, percent relative to cAMP agonist control]	-11.9% [at 30.8 µM]	4.66% [at 30.8 µM]	
CN(C(=O)CSc1nc2[nH]ncc2c(=O)[nH]1)c1ccccc1	inactive	inactive		inactive			1.67% [at 17.1 µM, percent relative to cAMP agonist control]	-21.3% [at 30.8 µM]	-11.1% [at 30.8 µM]	
CCCN1C(=O)c2[nH]nc(-c3cccc(OC)c3)c2C1c1ccccn1 (stereo unspecified)	inactive	inactive	inactive		inactive	inactive				inactive [at 12.7 µM]
O=C1CCC([N+](=O)[O-])C(c2cccc3ccccc23)N1 (stereo unspecified)	inactive	inactive		inactive			0% [at 17.1 µM, percent relative to cAMP agonist control]	-21.9% [at 30.8 µM]	45.7% [at 30.8 µM]	
COCCCn1c(=N)c(C(=O)NCc2cccnc2)cc2c(=O)n3cccc(C)c3nc21	inactive	inactive	inactive		inactive	inactive				inactive [at 12.7 µM]
CCc1nnc(NC(=O)c2ccc(-c3cccc(C(F)(F)F)c3)o2)s1	inactive	inactive		inactive			4.04% [at 17.1 µM, percent relative to cAMP agonist control]	7.54% [at 30.8 µM]	26.6% [at 30.8 µM]	
Cc1cccn2cc(CCNC(=O)c3ccco3)nc12	inactive	inactive		inactive			4.04% [at 17.1 µM, percent relative to cAMP agonist control]	-20.8% [at 30.8 µM]	19.7% [at 30.8 µM]	
CCOC(=O)c1c(NC(=O)c2ccccc2OCC)sc2c1CCC(CC)C2 (stereo unspecified)	inactive	inactive	inactive	inactive	inactive	inactive				
COc1ccc(N(C(=O)c2ccco2)S(=O)(=O)c2cc(OC)ccc2OC)cc1	inactive	inactive	inactive	inactive	inactive	inactive				
CC1CCc2c(sc3nc(SCC(=O)O)n(-c4ccccc4)c(=O)c23)C1 (stereo unspecified)	inactive	inactive		inactive			-2.98% [at 17.1 µM, percent relative to cAMP agonist control]	-13.5% [at 30.8 µM]	5.5% [at 30.8 µM]	

Structure (SMILES)	Potency [1]	Potency [2]	Potency [3]	Potency [4]	Potency [5]	Potency [6]	activation [3]	activity change, negative = inhibition [5]	activation [6]	outcome [4]
COC(=O)c1ccc(CSc2ccc3nnc(-c4cccc(F)c4)n3n2)o1	inactive	inactive		inactive			-3.47% [at 17.1 µM, percent relative to cAMP agonist control]	-19.6% [at 30.8 µM]	0.6% [at 30.8 µM]	
Cc1ccc(C(=O)Nc2ccccc2[N+](=O)[O-])cc1S(=O)(=O)N1CCOCC1	inactive	inactive	inactive	inactive	inactive	inactive				
COc1cc(CNc2ccc(O)cc2)cc(Br)c1OCc1ccccc1	inactive	inactive	inactive	inactive	inactive	inactive				
Cc1sc2ncnc(N3CCC(C(=O)Nc4ccccc4C(C)(C)C)CC3)c2c1C	inactive	inactive	inactive	inactive	inactive	inactive				
Cc1ccc(S(=O)(=O)N2CC(C(=O)O)=CC[C@H]2c2ccc(Cl)cc2)cc1	inactive	inactive	inactive	inactive	inactive	inactive				
CCN(CC)c1ccc2c(c1)OC(N)=C(C#N)C2c1cccnc1 (stereo unspecified)	inactive	89.1 µM (active)	100 µM (active)	75.7 µM (active)	inactive	35.5 µM (active)				
CN(Cc1ccccc1)C(=O)C1CCCN(Cc2cccc(Cl)c2)C1 (stereo unspecified)	inactive	inactive	inactive	inactive	inactive	inactive				
O=C(O)CCn1cc(C2CC(c3ccccc3)=NN2c2ccccc2)c(-c2ccccc2)n1 (stereo unspecified)	inactive	inactive	inactive	inactive	inactive	inactive				
Cc1ccc(S(=O)(=O)NCCC(=O)N2CCC(Cc3ccccc3)CC2)cc1	inactive	inactive		inactive			3.1% [at 17.1 µM, percent relative to cAMP agonist control]	-15.5% [at 30.8 µM]	8.49% [at 30.8 µM]	
COc1ccccc1NC(=O)CSc1nc2sc(C)c(C)c2c(=O)n1C	inactive	inactive		inactive			1.44% [at 17.1 µM, percent relative to cAMP agonist control]	-1.48% [at 30.8 µM]	15.6% [at 30.8 µM]	
Cc1cccc(C)c1OC(=O)c1ccccc1	inactive	inactive		inactive			9.32% [at 17.1 µM, percent relative to cAMP agonist control]	6.4% [at 30.8 µM]	6.89% [at 30.8 µM]	
COC(=O)COc1ccc(C(c2c(C)[nH][nH]c2=O)c2c(C)[nH][nH]c2=O)cc1	inactive	inactive	inactive	inactive	inactive	inactive				
O=C(Nc1ccccc1C(=O)O)c1cccc(S(=O)(=O)Nc2ccc(Br)cc2)c1	75.7 µM (active)	inactive	inactive	42.6 µM (active)	inactive	inactive				
O=C(O)CSc1cc(C(=O)c2ccccc2O)cn2c(=O)c3c(-c4ccccc4)csc3nc12	inactive	inactive		inactive			-8.3% [at 17.1 µM, percent relative to cAMP agonist control]	-7.65% [at 30.8 µM]	17.9% [at 30.8 µM]	
CCOc1ccc(/C=C2\SC(=S)NC2=O)cc1OC	15.1 µM (active)	inactive	inactive	inactive	inactive	inactive				
CSc1ccc(CC2C(=O)Nc3ccccc32)cc1 (stereo unspecified)	inactive	inactive	inactive	inactive	inactive	inactive				
Cc1nc(-[n+]2nc(-c3ccncc3)nn2-c2ccccc2)sc1C	22.4 µM (active)	inactive		inactive			5.19% [at 17.1 µM, percent relative to cAMP agonist control]	-23.3% [at 30.8 µM]	2.91% [at 30.8 µM]	
COC(=O)CCNC(=O)NC(CCC(C)C)c1c(-n2cccc2)sc2c1CCN(C)C2 (stereo unspecified)	inactive	inactive	inactive	inactive	inactive	inactive				
CCOC(=O)C1=CCN(S(=O)(=O)c2ccc(C)cc2)C1c1cccc(Cl)c1 (stereo unspecified)	inactive	inactive	inactive	inactive	inactive	inactive				
O=C(NCc1ccc(F)cc1)C(c1cccnc1)N(C(=O)c1csnn1)c1ccccc1 (stereo unspecified)	inactive	inactive		inactive			-0.815% [at 17.1 µM, percent relative to cAMP agonist control]	-0.606% [at 30.8 µM]	5.08% [at 30.8 µM]	
